Results filed as inconclusive are left out. Activity calls are given as the source filed them. Unless noted, calls follow the shape of the dose curve; as a rule, active = well fitted curve in the direction sought with a large enough effect; inconclusive = small, poorly fitted or top-dose-only effect, or another doubt; inactive = no such curve, though single readings can be large; an effect the other way counts as inactive or inconclusive.
Experiments:
[1] = biological target: Cytochrome P450 3A4 (Homo sapiens) (UniProt P08684); experiment: qHTS Assay for Inhibitors and Substrates of Cytochrome P450 3A4 (AID 884); also: % is scaled to controls: 0 for no effect and ±100 for the full control effect; nearly all actives have a fitted effect of over 50% in size
In short: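 20 nM human CYP3A4 with 25 uM Luciferin-PPXE (at KM) in 200 mM KPO4, preincubated 10 min with compound; NADPH regeneration started a 60 min RT reaction. Luciferin detected by luminescence, normalized to 57 uM ketoconazole as full inhibition.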

[2] = qHTS Assay for Lipid Storage Modulators (AID 1519; calls by dose curve; as to activity change, negative = inhibition: % is scaled to controls: 0 for no effect and ±100 for the full control effect); conditions: Drosophila S3 cells, BODIPY lipid droplet/cell ratio, laser cytometry, cells loaded with oleic acid; for activity change, negative = inhibition: at 57.5 µM (top of the series)
In short: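 Cells seeded at 5,000 per well were treated with compounds over a concentration series and loaded with oleic acid (400 uM, as added). Lipid droplet fluorescence (488 nm excitation, 500-530 nm channel) was read by laser-scanning cytometry and normalized to 20 uM Triacsin C.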

[3] = biological target: Ubiquitin carboxyl-terminal hydrolase 1 (Homo sapiens) (UniProt O94782); experiment: Inhibitors of USP1/UAF1: Pilot qHTS (AID 504865); also: nearly all actives have a fitted effect of over 35% in size; also: potency is read from the fitted curve at half-maximal effect;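 as to activity change, negative = inhibition: rhodamine fluorescence freed from ubiquitin-rhodamine substrate followed over time; top concentration of the series differs between compounds; % is scaled to controls: 0 for no effect and ±100 for the full control effect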
In short: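 1nM USP1/UAF1 + cpd, 15 min RT; start w/ Ub-Rho 150nM final; kinetic FL 480/540 nm, 6 reads q60 s. Buffer 50mM HEPES pH 7.8, 0.5mM EDTA, 1mM TCEP, 0.01% Tween-20, 0.1 mg/ml BSA.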

[4] = biological target: DNA dC->dU-editing enzyme APOBEC-3G (Homo sapiens) (UniProt Q9HC16); experiment: qHTS for inhibitors of Vif-A3G interactions: Validation (AID 588379); also: 0% is about no effect
In short: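 HeLa cells stably expressing Vif and A3G-eYFP, 700 cells/well, incubated overnight at 37 deg C, then exposed to compound overnight at 37 deg C. Inhibition of Vif-mediated degradation read as increased yellow fluorescence (Ex 488/Em 500-530) by laser-scanning cytometry.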

[5] = Confirmation and Secondary Assay for Modulators of Hemoglobin Beta Chain Splicing at IVS2 654 locus (AID 910);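 also: per-well total GFP intensity by laser scanning cytometry after 2-day treatment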;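 also: potency is read from the fitted curve at half-maximal effect; potency of activators that raise GFP signal by restoring correct splicing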
In short: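 HeLa cells stably carrying EGFP interrupted by mutant beta-globin IVS2-654 intron (CMV-driven) were treated with compound for 2 days at 37C; corrected splicing was scored as total peak GFP intensity per well (488 nm excitation, 500-520 nm emission).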

[6] = Confirmation and Secondary Assay for Modulators of Hemoglobin Beta Chain Splicing at IVS2 705 locus (AID 930); also: potency is read from the fitted curve at half-maximal effect
In short: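 Restored EGFP fluorescence after 2-day compound exposure reports splicing correction in IVS2-705 EGFP reporter HeLa cells; positive control was 500 nM splice-blocking PNA oligo. Signal measured as well total peak GFP intensity (488 nm excitation).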

[7] = biological target: Luciferin 4-monooxygenase (Photinus pyralis) (UniProt P08659); experiment: Biochemical firefly luciferase enzyme assay for NPC (AID 624030); also: nearly all actives have a fitted effect of over 70% in size; also: potency is read from the fitted curve at half-maximal effect;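 as to activity change, negative = inhibition: purified P. pyralis luciferase at 10 nM with luciferin and ATP substrate; 0% = DMSO and -100% = full luciferase inhibition by PTC124 control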
In short: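 Counter-screen for direct inhibition of the luciferase enzyme by approved-drug library compounds, run at 10 nM enzyme in 50 mM Tris acetate (final). Luminescence was read within 5 min of enzyme-buffer addition and normalized to PTC124 versus DMSO (0%).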

[8] = S16 Schwann cell PMP22 intronic element beta-lactamase assay (AID 624044; calls by dose curve; also: nearly all actives have a fitted effect of over 15% in size; also: potency is read from the fitted curve at half-maximal effect)
In short: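 Rat S16 Schwann cells with beta-Lac driven by a PMP22 intronic element, compound-treated 24 h at 37 °C. LiveBLAzer FRET B/G read: 460 nm normalized to potassium clavulanate vs DMSO; 535 nm FRET as viability; concentration-effect curves classified.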

CP201 = experiment: qHTS profiling for inhibitors of Plasmodium falciparum proliferation (AID 504749); also: nearly all actives have a fitted effect of over 60% in size; also: potency is read from the fitted curve at half-maximal effect;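 as to activity, negative = inhibition: 0% = DMSO vehicle and full inhibition = artemisinin control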; conditions: P. falciparum in erythrocytes, SYBR Green DNA, 72 h; series mostly up to 12.8 µM
In short: (§1)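 P. falciparum-infected erythrocytes (0.3% parasitemia, 2.5% hematocrit final) were exposed to compounds for 72 h at 37 C in 5% CO2, then lysed with SYBR Green buffer overnight at room temperature; parasite DNA fluorescence was normalized to artemisinin and DMSO controls.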

CP262 = experiment: as above; conditions: P. falciparum in erythrocytes, SYBR Green DNA, 72 h; series mostly up to 12.8 µM
In short: as §1

CP266 = experiment: as above; conditions: P. falciparum in erythrocytes, SYBR Green DNA, 72 h; series mostly up to 12.8 µM
In short: as §1

W2 = experiment: as above; conditions: P. falciparum in erythrocytes, SYBR Green DNA, 72 h; series mostly up to 12.8 µM
In short: as §1

[9] = biological target: Cytochrome P450 3A4 (Homo sapiens) (UniProt P08684); experiment: qHTS Assay for Activators of Cytochrome P450 3A4 (AID 885); also: nearly all actives have a fitted effect of over 65% in size
In short: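 Steps: enzyme/substrate mix dispensed; compound added, 10 min RT; NADPH regeneration solution added, 60 min RT; luciferin detection buffer stops reaction; 20 min later luminescence measured.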

[10] = qHTS profiling for inhibitors of Plasmodium falciparum proliferation (AID 504749); also: potency is read from the fitted curve at half-maximal effect;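 as to activity, negative = inhibition: 0% = DMSO vehicle and full inhibition = artemisinin control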; as to all read-outs here: nearly all actives have a fitted effect of over 60% in size; conditions: P. falciparum in erythrocytes, SYBR Green DNA, 72 h; for activity, negative = inhibition: at 28.7 µM (top of the series)
In short: as §1

DFO2036 = experiment: as above; conditions: P. falciparum in erythrocytes, SYBR Green DNA, 72 h; series mostly up to 12.8 µM
In short: as §1

FAB9 = experiment: as above; conditions: P. falciparum in erythrocytes, SYBR Green DNA, 72 h; series mostly up to 12.8 µM
In short: as §1

JCK = experiment: as above; conditions: P. falciparum in erythrocytes, SYBR Green DNA, 72 h; series mostly up to 12.8 µM
In short: as §1

P94_40 = experiment: as above; conditions: P. falciparum in erythrocytes, SYBR Green DNA, 72 h; series mostly up to 12.8 µM
In short: as §1

PC15 = experiment: as above; conditions: P. falciparum in erythrocytes, SYBR Green DNA, 72 h; series mostly up to 12.8 µM
In short: as §1

PC49 = experiment: as above; conditions: P. falciparum in erythrocytes, SYBR Green DNA, 72 h; series mostly up to 12.8 µM
In short: as §1

[11] = measured here: cell count channel max response
[12] = measured here: lipid channel max response

Sequence of DNA dC->dU-editing enzyme APOBEC-3G (Homo sapiens) (Q9HC16 whole entry, looked up): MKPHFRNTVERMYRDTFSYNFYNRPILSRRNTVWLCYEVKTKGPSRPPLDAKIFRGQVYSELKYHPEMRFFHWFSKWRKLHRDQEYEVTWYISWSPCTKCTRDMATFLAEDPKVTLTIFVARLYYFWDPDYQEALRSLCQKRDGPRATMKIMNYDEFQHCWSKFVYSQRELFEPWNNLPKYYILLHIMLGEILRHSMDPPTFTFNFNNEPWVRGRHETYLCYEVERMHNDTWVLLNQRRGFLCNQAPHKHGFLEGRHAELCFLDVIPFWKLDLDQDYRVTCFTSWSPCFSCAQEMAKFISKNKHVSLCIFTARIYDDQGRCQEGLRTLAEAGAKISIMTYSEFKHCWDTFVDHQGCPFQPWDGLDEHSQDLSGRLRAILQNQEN
Sequence of Luciferin 4-monooxygenase (Photinus pyralis) (P08659 whole entry, looked up): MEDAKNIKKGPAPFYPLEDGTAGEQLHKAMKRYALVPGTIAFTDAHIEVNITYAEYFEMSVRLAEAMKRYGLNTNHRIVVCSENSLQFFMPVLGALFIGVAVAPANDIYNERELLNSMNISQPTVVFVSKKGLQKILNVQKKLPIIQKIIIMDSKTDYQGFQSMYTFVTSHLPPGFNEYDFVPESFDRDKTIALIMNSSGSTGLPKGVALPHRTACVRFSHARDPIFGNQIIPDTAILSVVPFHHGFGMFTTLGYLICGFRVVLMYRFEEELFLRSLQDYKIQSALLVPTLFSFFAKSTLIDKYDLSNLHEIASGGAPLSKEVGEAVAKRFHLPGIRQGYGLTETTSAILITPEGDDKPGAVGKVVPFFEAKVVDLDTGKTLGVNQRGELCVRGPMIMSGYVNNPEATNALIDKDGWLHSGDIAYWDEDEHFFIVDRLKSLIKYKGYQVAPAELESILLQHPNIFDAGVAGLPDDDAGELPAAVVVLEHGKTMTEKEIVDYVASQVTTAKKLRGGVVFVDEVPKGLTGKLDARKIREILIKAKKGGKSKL
Sequence of Cytochrome P450 3A4 (Homo sapiens) (P08684 whole entry, looked up): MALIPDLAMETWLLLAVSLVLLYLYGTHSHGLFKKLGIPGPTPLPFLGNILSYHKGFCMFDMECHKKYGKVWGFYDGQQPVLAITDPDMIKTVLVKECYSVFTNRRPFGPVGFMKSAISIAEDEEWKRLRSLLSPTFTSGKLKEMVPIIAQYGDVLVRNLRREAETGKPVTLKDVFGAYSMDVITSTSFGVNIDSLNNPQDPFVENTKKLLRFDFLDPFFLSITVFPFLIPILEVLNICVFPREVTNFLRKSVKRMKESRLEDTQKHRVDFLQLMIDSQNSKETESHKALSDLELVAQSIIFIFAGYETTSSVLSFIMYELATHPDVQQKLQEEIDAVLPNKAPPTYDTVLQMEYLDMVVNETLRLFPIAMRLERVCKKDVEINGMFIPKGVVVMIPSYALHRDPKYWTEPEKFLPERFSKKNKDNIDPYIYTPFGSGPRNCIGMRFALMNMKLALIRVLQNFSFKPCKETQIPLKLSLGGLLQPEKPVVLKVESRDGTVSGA
Sequence of Ubiquitin carboxyl-terminal hydrolase 1 (Homo sapiens) (O94782 whole entry, looked up): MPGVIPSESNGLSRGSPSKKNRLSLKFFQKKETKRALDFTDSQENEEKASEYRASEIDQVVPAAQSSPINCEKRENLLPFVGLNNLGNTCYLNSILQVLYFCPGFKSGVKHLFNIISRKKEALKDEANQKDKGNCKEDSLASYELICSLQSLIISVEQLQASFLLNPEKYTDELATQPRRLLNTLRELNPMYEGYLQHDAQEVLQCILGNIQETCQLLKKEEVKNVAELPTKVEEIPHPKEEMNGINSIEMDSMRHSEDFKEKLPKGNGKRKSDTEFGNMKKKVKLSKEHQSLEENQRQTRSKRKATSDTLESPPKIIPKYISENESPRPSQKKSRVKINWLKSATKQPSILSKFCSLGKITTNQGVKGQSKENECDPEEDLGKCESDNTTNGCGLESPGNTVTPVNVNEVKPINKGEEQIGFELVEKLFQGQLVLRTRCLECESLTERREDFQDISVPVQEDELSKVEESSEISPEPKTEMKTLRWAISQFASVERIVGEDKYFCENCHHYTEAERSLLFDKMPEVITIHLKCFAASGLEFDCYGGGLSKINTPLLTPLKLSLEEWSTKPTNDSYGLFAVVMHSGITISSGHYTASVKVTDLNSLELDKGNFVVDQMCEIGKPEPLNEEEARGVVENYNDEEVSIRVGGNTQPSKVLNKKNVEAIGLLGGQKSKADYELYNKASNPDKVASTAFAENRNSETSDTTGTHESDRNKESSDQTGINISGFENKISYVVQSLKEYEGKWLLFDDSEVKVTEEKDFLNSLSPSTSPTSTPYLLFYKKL

O=c1c(-c2ccc(O[C@@H]3O[C@H](CO)[C@@H](O)[C@H](O)[C@H]3O)cc2)coc2cc(O)cc(O)c12
5.64%: max response [2, 12]
inactive: Potency [1] | activity change, negative = inhibition [2] 7.95% | Potency [3] | outcome [4]
-1.95%: max response [2, 11]

COC1OC(CO)C(OC2OC(C(=O)O)C(OC3OC(COS(=O)(=O)O)C(OC4OC(C(=O)O)C(OC5OC(CO)C(OC6OC(C(=O)O)C(OC7OC(COS(=O)(=O)O)C(OC8OC(C(=O)O)=C[C@H](O)C8OS(=O)(=O)O)C(O)C7NC(C)=O)[C@@H](O)C6O)C(O)C5NC(C)=O)[C@@H](O)C4O)C(O)C3NC(C)=O)[C@@H](O)C2O)C(O)C1NC(C)=O (stereo partly specified)
inactive: Potency [1] | Potency [5] | Potency [6] | activity change, negative = inhibition [2] 0.455% | Potency [3] | Potency [7] | Potency [8] | Potency (CP201) | Potency (CP262) | Potency (CP266)
active: Potency (W2) 6.75 µM
-2.95%: max response [2, 11]
-0.316%: max response [2, 12]

COC(=O)CCCC[C@@H]1SC[C@@H]2NC(=O)N[C@@H]21
-0.817%: max response [2, 11]
inactive: Potency [1] | activity change, negative = inhibition [2] 0.0624% | Potency [3] | outcome [4]
0.263%: max response [2, 12]

CCC1OC(=O)C(C)[C@@H](O[C@H]2C[C@@](C)(OC)C(O)C(C)O2)C(C)[C@@H](O[C@@H]2OC(C)CC(N(C)C)C2O)[C@@](C)(O)CC(C)C(=O)[C@@H](C)C(O)[C@]1(C)O (stereo partly specified)
15.2%: max response [2, 11]
active: Potency ([10]; parasite line B) 11.2 µM
inactive: Potency [9] | Potency [5] | Potency [6] | activity change, negative = inhibition [2] -1.12% | Potency [3] | Potency [7] | Potency [8] | Potency (CP201) | Potency (CP262) | Potency (CP266) | Potency (DFO2036) | Potency (FAB9) | Potency (JCK) | Potency (P94_40) | Potency (PC15) | Potency (PC49)
17.2%: max response [2, 12]

C[C@@]12C=CC(=O)C=C1CCC1C3CC(O)[C@@](O)(C(=O)CO)[C@]3(C)CC(O)[C@]12F (stereo partly specified)
25.4%: max response [2, 12]
11.4%: max response [2, 11]
inactive: Potency [5] | Potency [6] | activity change, negative = inhibition [2] 10.8% | Potency [3] | Potency [7] | activity, negative = inhibition ([10]; parasite line A) 5.41% | Potency (CP201) | Potency (CP262) | Potency (CP266) | Potency (DFO2036) | Potency (FAB9) | Potency (JCK) | Potency (P94_40) | Potency (PC15) | Potency (PC49) | Potency (W2)

CC[C@H](CC[C@@H](C)C1CC[C@H]2[C@@H]3CC=C4C[C@@H](O)CC[C@]4(C)[C@H]3CC[C@]12C)C(C)C (stereo partly specified)
42.8%: max response [2, 12]
inactive: activity change, negative = inhibition [2] -0.0175% | Potency [3] | outcome [4]
43.5%: max response [2, 11]

C=Cc1c(C)/c2[n-]/c1=C\c1[n-]c(c(CC)c1C)/C=c1\[n-]c3c(c1C)C(=O)C(C(=O)[O-])C=3c1[n-]c(c(C)c1CCC(=O)[O-])\C=2.[Cu].[Na+].[Na+] (stereo unspecified)
20.1%: max response [2, 12]
inactive: Potency [9] | Potency [5] | Potency [6] | activity change, negative = inhibition [2] 23.5% | Potency [8] | activity, negative = inhibition ([10]; parasite line A) -17.5% | Potency (CP201) | Potency (CP262) | Potency (CP266) | Potency (DFO2036) | Potency (FAB9) | Potency (JCK) | Potency (PC49)
-5.82%: max response [2, 11]
active: Potency [3] 20 µM | Potency [7] 32.2 µM | Potency (W2) 12 µM

N[C@H](Cc1ccc(O)cc1)C(=O)O
inactive: activity change, negative = inhibition [2] 2.68% | Potency [3] | outcome [4]
-23%: max response [2, 12]
-25.6%: max response [2, 11]

CO[C@]12C(COC(N)=O)C3=C(C(=O)C(C)=C(N)C3=O)N1CC1NC12 (stereo partly specified)
inactive: Potency [5] | Potency [6] | activity change, negative = inhibition [2] 3.3% | Potency [7] | Potency (CP262)
5.7%: max response [2, 11]
11.5%: max response [2, 12]
active: Potency [8] 8.91 µM | Potency ([10]; parasite line A) 1.26 µM | Potency ([10]; parasite line B) 1.26 µM | Potency (DFO2036) 0.316 µM | Potency (FAB9) 5.01 µM | Potency (JCK) 5.01 µM | Potency (P94_40) 0.891 µM | Potency (PC15) 1.41 µM | Potency (PC49) 3.55 µM

C[C@@H]1O[C@@H](O[C@H]2[C@H](Oc3cc(O)c4c(c3)O[C@H](c3ccc(O)cc3)CC4=O)O[C@H](CO)[C@@H](O)[C@@H]2O)[C@H](O)[C@H](O)[C@H]1O
-6.96%: max response [2, 11]
inactive: Potency [1] | activity change, negative = inhibition [2] -1.6% | Potency [3] | outcome [4]
-9.22%: max response [2, 12]

CCC1OC(=O)CC(O)C(C)[C@@H](O[C@@H]2OC(C)[C@H](O[C@@H]3C[C@@](C)(O)C(O)C(C)O3)C(N(C)C)C2O)[C@H](CC=O)CC(C)C(=O)/C=C/C(C)=C/[C@@H]1COC1OC(C)C(O)C(OC)[C@@H]1OC (stereo partly specified)
4.9%: max response [2, 12]
-1.62%: max response [2, 11]
inactive: Potency [1] | Potency [5] | Potency [6] | activity change, negative = inhibition [2] 0.0526% | Potency [3] | Potency [7] | Potency [8] | Potency (FAB9) | Potency (JCK) | Potency (PC15) | Potency (PC49)
active: Potency (W2) 0.849 µM

OCC1OC(n2cnc3c(=S)nc[nH]c32)C(O)C1O (stereo unspecified)
-0.429%: max response [2, 12]
inactive: Potency [1] | activity change, negative = inhibition [2] 0.292% | Potency [3] | Potency [7] | Potency [8] | activity, negative = inhibition ([10]; parasite line A) -27.9% | Potency (CP201) | Potency (CP262) | Potency (CP266) | Potency (DFO2036) | Potency (FAB9) | Potency (JCK) | Potency (P94_40) | Potency (PC15) | Potency (PC49)
active: Potency [5] 3.16 µM | Potency [6] 3.98 µM
-3.48%: max response [2, 11]

OCC1O[C@H](OC2C(CO)O[C@@](O)(CO)C2O)C(O)C(O)C1O (stereo partly specified)
inactive: Potency [1] | Potency [5] | Potency [6] | activity change, negative = inhibition [2] 5.94% | Potency [3] | Potency [7] | Potency [8] | activity, negative = inhibition ([10]; parasite line A) 9.31% | activity, negative = inhibition ([10]; parasite line B) 4.3% | Potency (CP201) | Potency (CP262) | Potency (CP266) | Potency (DFO2036) | Potency (FAB9) | Potency (JCK) | Potency (P94_40) | Potency (PC15) | Potency (PC49) | Potency (W2)
24%: max response [2, 12]
14.3%: max response [2, 11]

COC(=O)[C@H]1[C@@H]2C[C@@H]3c4[nH]c5ccccc5c4CCN3C[C@H]2CC[C@H]1O
inactive: activity change, negative = inhibition [2] 4.52% | Potency [3] | outcome [4]
12.3%: max response [2, 11]
17.8%: max response [2, 12]

O=C(O)C1=C[C@@H](O)[C@@H](O)[C@H](O)C1
21.4%: max response [2, 12]
inactive: activity change, negative = inhibition [2] 5.96% | Potency [3] | outcome [4]
13.7%: max response [2, 11]

Reference: PubChem BioAssay (NCATS)
